MRP resist rev – reversal of MRP1-mediated doxorubicin resistance, primary screen, H69AR cells, doxorubicin co-treatment; H69AR cells + 2 uM doxorubicin, CellTiter-Glo, 72 h; differential viability (reversal), % at 10 µM; actives 0.04% (n = 85,000); AID 602, 2007;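 active = viability drop by adding the cancer drug above about 55%, with treated viability meeting a 40% cutoff, limit read from the data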;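 note: viability without doxorubicin minus viability with 2 µM doxorubicin for each compound; larger differential means the compound sensitizes cells more to doxorubicin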
CD11b adhes inh – inhibitors of CD11b/CD18 adhesion to fibrinogen, primary screen, K562 cells, luminescence | ATPlite luminescence; Mn2+ added to activate the integrin | inhibition, % at 10 µM | actives 0.54% (n = 93,000) | AID 1497, 2009;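 active = primary inhibition of 50% or more at 10 µM, then 40% or more on retest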
FAK inh – FAK kinase inhibitors, primary screen, biochemical | inhibition, %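 (tested at 7 µM)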 | biochemical FAK kinase activity assay | actives 0.84% (n = 97,000) | AID 727, 2007; in the data active = inhibition above about 19%;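 note: 0% = DMSO and 100% = reference compound high control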
Phagocytosis inh – inhibitors of macrophage phagocytosis, primary screen, imaging, J774A.1 cells, IgG beads; inhibition, % at 5 µM; actives 0.07% (n = 110,000); J774A.1 macrophage IgG-bead phagocytosis;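 active = inhibition above the mean of the plate negative controls plus 5 SD, cut at about 13% in these data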;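 note: phagocytic index as fraction of beads internalized from green versus red external bead signal; plate controls were DMSO negative control for no effect and cytochalasin-D positive control for full effect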
MRP-1 activ – H69AR viability gain despite doxorubicin, primary screen, MRP-1 activator project, H69AR cells, CellTiter-Glo | actives 0.61% (n = 140,000) | viability rescue | viability increase, % at 10 µM | AID 799, 2007;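 active = viability gain under doxorubicin at or above a set limit, the compound median plus 3 SD, cut at about 4.7% in these data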;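 note: MRP-1 overexpressing cells given doxorubicin 25 µM after compound pretreatment; 18-22 h compound pretreatment then 72 h with doxorubicin before readout; 0% = doxorubicin-only wells and 100% = vehicle-treated cells without doxorubicin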
CD11b adhes enh – enhancers of CD11b/CD18 adhesion to fibrinogen, primary screen, K562 cells, luminescence; AID 1499, 2009; activation, % at 10 µM; ATPlite luminescence; Integrin beta-2 (Homo sapiens) + Integrin alpha-M (Homo sapiens), P05107+P11215; actives 0.07% (n = 93,000);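 active = 10 µM primary screen giving 50% or more activity, confirmed by 40% or more on retest at that dose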
An asterisk follows results filed as active; / = no result shown; + = active, no number. A selection: hits, their analogues and other compounds. The true share with any hit is near 1.5%.

SMILES	MRP resist rev	CD11b adhes inh	FAK inh	Phagocytosis inh	MRP-1 activ	CD11b adhes enh
CCC(Sc1nc2ccccc2s1)C(=O)Nc1nnc(C)s1 (centres undefined)	/	-12	-2	-3	10*	-3
COc1cc(/C(C)=N/NC(=O)Cc2c(C)[nH][nH]c2=O)ccc1O	/	-16	/	-11	0	3
CCN1CCN(c2ncnc3c2cnn3-c2ccccc2)CC1	13	5	0	0	0	6
Cc1ccc(-c2nnc(SCC(=O)N/N=C/c3ccc(C)s3)n2-c2ccccc2)cc1	/	/	/	-9	-4	/
FC(F)(F)c1cc(C(F)(F)F)c2ccc(N3CCN(c4ccc(Cl)cc4)CC3)nc2n1	/	/	0	/	0	/
Fc1ccccc1NC(=S)NNc1ncc(C(F)(F)F)cc1Cl	/	81*	-1	0	-4	-11
CC[N+]1(C)CCC(=C2c3ccccc3CC(=O)c3sccc32)CC1 (centres undefined)	0	-18	0	-2	-4	3
CCCNC(=O)c1cnc(Sc2ncc(C(F)(F)F)cc2Cl)n1C	11	-19	-1	-1	-2	1
O=C1CCCN1CC(CN1CCOCC1)Sc1nc2ccccc2c(=O)n1-c1ccccc1 (centres undefined)	9	-3	/	0	/	2
CC(=O)c1ccc(N2CCN(C(=O)c3ccco3)CC2)c(F)c1	29	6	-2	+	-1	-1
CC1=C(C(=O)OC(C)C)C(c2cccc(F)c2)N2C(=O)C(C)SC2=N1 (centres undefined)	-1	-15	-5	-1	5.3*	-3
Cc1ccccc1Nc1nc(N)nc(CN(C)Cc2ccccc2Cl)n1	/	/	/	-7	-3	/
O=C1NC(=Nc2ccc(Cl)cc2)SC1Cc1cc(Cl)ccc1Cl (centres undefined)	/	/	/	-10	6.9*	/
NS(=O)(=O)c1ccc(NCc2cc(Cl)ccc2OCc2ccccc2F)cc1	/	22	0	-2	-2	-11
N#Cc1nc(COc2ccccc2)oc1N1CCCC1	/	-4	-3	0	5.0*	2
Cc1ccc(/C=C2\SC(=S)N(CCC(=O)NNS(=O)(=O)c3ccc(C)cc3)C2=O)cc1	/	-12	/	/	5.7*	8
CCOC(=O)C(C(=O)NCc1ccc(F)cc1)c1ncc(C(F)(F)F)cc1Cl (centres undefined)	/	-22	1	1	-4	1
S=C(N/N=C/c1ccc(Cl)cc1)N1CCOCC1	/	/	/	0	5.7*	/
Cc1[nH]c2ccccc2c1Cc1nnc(SCc2ccccc2)o1	17	13	-1	/	-2	14
O=C(N/N=C/c1cc([N+](=O)[O-])cc([N+](=O)[O-])c1O)/C(=C\c1cccs1)NC(=O)c1ccccc1	/	/	/	-4	4.8*	/
CNC(=S)Nc1ccc(C)cc1	/	/	/	0	11*	/
COc1ccc(NC(=O)c2oc3ccccc3c2NC(=O)c2ccc3c(c2)OCO3)cc1	/	-15	-4	-1	8.4*	-2
CCc1c(C)sc(NC(=O)c2cc(-c3ccc(O)cc3)on2)c1C#N	-10	-12	2	/	-2	68
Cn1c(CN2CCCCC2)nc2cc(NC(=O)c3cccc(Br)c3)ccc21	-11	59*	2	-1	-2	-4
Cc1c(Cl)cccc1NC(=S)NNc1ncc(C(F)(F)F)cc1Cl	-3	90*	4	0	-2	-10
SMILES	MRP resist rev	CD11b adhes inh	FAK inh	Phagocytosis inh	MRP-1 activ	CD11b adhes enh
O=C(c1cc(C2CC2)nc2ccccc12)N1N=C(C(F)F)CC1(O)C(F)F (centres undefined)	-17	/	2	/	0	/
COCc1nnc(NC(=O)c2sc3ccccc3c2Cl)s1	2	-9	-2	-1	1	-2
COc1cccc(NC2c3ccccc3C(=O)N2Cc2ccco2)c1 (centres undefined)	-16	-11	6	0	-4	-1
O=C(CCc1ccccc1)Nc1ccc(N2CCCCC2)cc1	/	/	/	0	-3	/
CC(C)CC(=O)c1c[nH]c(C(=O)NCCCn2ccnc2)c1	/	4	18	0	-2	8
COc1cc(C)c(Br)cc1S(=O)(=O)NCc1ccccc1	/	-17	-3	2	0	6
N#Cc1cccc(NC(=O)Cn2c3[n+](c4ccc(C(F)(F)F)cc42)CCCCC3)c1	/	/	/	-1	-2	/
COc1ccccc1NS(=O)(=O)c1cc(NC(=O)/C=C/c2cccs2)ccc1N1CCOCC1	/	/	/	-10	6.0*	/
CCOC(=O)c1ccc(NC(=O)c2ccc(C)c(S(=O)(=O)N3CCOCC3)c2)cc1	1	84*	-1	0	-2	-8
Cc1ccc2c(c1)N(CCC(=O)NCc1cccs1)C(=O)C(C)O2 (centres undefined)	4	1	1	-1	1	-3
CC(=O)NN1C(=O)/C(=C\c2ccccc2)SC1=S	/	/	-3	/	4	/
CNc1sc(C(=O)c2ccccc2F)c(N)c1-c1nc2ccccc2s1	-2	20	4	0	6.8*	-3
CC(=O)Nc1ccccc1OCC(=O)c1cc(C)n(Cc2cccs2)c1C	-7	102*	/	2	0	-12
Cc1cccc(-n2c(N)cc(=O)nc2SCC(=O)Nc2nnc(CC(C)C)s2)c1	-2	-29	-1	0	3	-4
COc1ccc(N2CCN(c3oc(COc4ccccc4)nc3C#N)CC2)cc1	19	/	/	/	2	/
C=CCNc1nc2c(c(=O)n(C)c(=O)n2C)n1CC	24	/	3	/	-1	/
CCC(NC(=O)Nc1nnc(C(F)(F)F)s1)(C(F)(F)F)C(F)(F)F	-5	107*	0	-5	-3	-9
N#Cc1nc(COc2ccccc2)oc1N1CCCCCC1	5	2	1	/	6.3*	20
O=C(Cn1c(=O)oc2cc(S(=O)(=O)N3CCCC3)ccc21)NCc1ccccn1	2	13	/	1	5.3*	-3
Cc1ccc(C(=O)NNC(=O)c2ccc(SCC3CCCO3)c([N+](=O)[O-])c2)cc1 (centres undefined)	4	-15	-4	-2	8.2*	-1
Cc1nc2ccccc2c(=O)n1/N=C/c1c(O)ccc2oc3c(c12)CCCC3	-14	13	2	1	5.9*	18
CCOC(=O)c1ccc(CNCc2ccc(C)cc2)cc1	/	10	/	-3	-1	-2
Cc1cccc(NC(=O)CSc2nnc([C@@H](N)Cc3ccccc3)o2)c1C	18	-4	1	-1	-2	1
O=[N+]([O-])c1ccc(/C=N/NC(=S)Nc2ccccc2C(F)(F)F)o1	/	3	/	-9	-4	0

Bioassay records deposited in PubChem BioAssay by several laboratories.
